# From PubChem BioAssay (NCATS)
# Inconclusive results are not listed. Calls of active or inactive are those of the source. Calls come from the whole dose curve; as a rule, active = well fitted curve in the direction sought with a large enough effect; inconclusive = small, poorly fitted or top-dose-only effect, or another doubt; inactive = no such curve, though single readings can be large; an effect the other way counts as inactive or inconclusive.
# Assays:
# [1] = qHTS of pediatric cancer cell lines to identify multiple opportunities for drug repurposing: Primary screen for NB-EBc1 cells (AID 1347095); note: potency is the fitted concentration of half-maximal effect
# Method in brief: (§1)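 Luminescence from CellTiter-Glo served as readout of metabolically active cells after 48 h compound exposure. Titrations: MIPE 11-point, from 0.78 nM; NPC 8-point, from 0.59 nM (final). Concentration-response curves came straight from the primary screen.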
# [2] = qHTS of pediatric cancer cell lines to identify multiple opportunities for drug repurposing: Primary screen for Saos-2 cells (AID 1347097); note: nearly all actives have a fitted effect of over 40% in size; note: potency is the fitted concentration of half-maximal effect
# Method in brief: as §1
# [3] = qHTS of pediatric cancer cell lines to identify multiple opportunities for drug repurposing: Primary screen for SK-N-SH cells (AID 1347098); note: nearly all actives have a fitted effect of over 65% in size; note: potency is the fitted concentration of half-maximal effect
# Method in brief: (§2)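 Cells (500-1,000/well) rested 5 h, then received compounds for 48 h; metabolically active cells were measured by CellTiter-Glo luminescence. Final concentrations spanned up to 46 µM (MIPE, 11-point) or 0.59 nM-46 µM (NPC, 8-point) in primary screens, 11-point in follow-ups.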
# [4] = qHTS of pediatric cancer cell lines to identify multiple opportunities for drug repurposing: Primary screen for NB1643 cells (AID 1347099); note: potency is the fitted concentration of half-maximal effect; nearly all actives have a fitted effect of over 50% in size
# Method in brief: as §1
# [5] = qHTS of pediatric cancer cell lines to identify multiple opportunities for drug repurposing: Primary screen for LAN-5 cells (AID 1347100); note: potency is the fitted concentration of half-maximal effect
# Method in brief: as §2
# [6] = qHTS of pediatric cancer cell lines to identify multiple opportunities for drug repurposing: Primary screen for Rh18 cells (AID 1347102); note: nearly all actives have a fitted effect of over 65% in size; note: potency is the fitted concentration of half-maximal effect
# Method in brief: as §2
# [7] = qHTS of pediatric cancer cell lines to identify multiple opportunities for drug repurposing: Primary screen for MG 63 (6-TG R) cells (AID 1347105); note: nearly all actives have a fitted effect of over 50% in size; note: potency is the fitted concentration of half-maximal effect
# Method in brief: as §1
# [8] = qHTS of pediatric cancer cell lines to identify multiple opportunities for drug repurposing: Primary screen for Rh30 cells (AID 1347107); note: series mostly up to about 46 µM; nearly all actives have a fitted effect of over 75% in size
# Method in brief: as §2
# [9] = qHTS of pediatric cancer cell lines to identify multiple opportunities for drug repurposing: Confirmatory screen for NB1643 cells (AID 1347109); note: potency is the fitted concentration of half-maximal effect; nearly all actives have a fitted effect of over 45% in size
# Method in brief: as §2
# [10] = qHTS of pediatric cancer cell lines to identify multiple opportunities for drug repurposing: Confirmatory screen for SK-N-MC cells (AID 1347111);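 note: potency is the fitted concentration of half-maximal effect; cells exposed to compound for 48 h before the readout; nearly all actives have a fitted effect of over 70% in size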
# Method in brief: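 Seed 500-1,000 cells/well; rest 5 h at 37 degrees C. Pin-transfer compounds, 11-point titration. Incubate 48 h. Add CellTiter-Glo, 15 min RT, read luminescence.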
# [11] = qHTS of pediatric cancer cell lines to identify multiple opportunities for drug repurposing: Confirmatory screen for LAN-5 cells (AID 1347113); note: nearly all actives have a fitted effect of over 65% in size; note: potency is the fitted concentration of half-maximal effect
# Method in brief: as §2
# [12] = qHTS of pediatric cancer cell lines to identify multiple opportunities for drug repurposing: Primary screen for U-2 OS cells (AID 1347096); note: nearly all actives have a fitted effect of over 50% in size
# Method in brief: as §2
# [13] = qHTS of pediatric cancer cell lines to identify multiple opportunities for drug repurposing: Primary screen for BT-12 cells (AID 1347101); note: potency is the fitted concentration of half-maximal effect; nearly all actives have a fitted effect of over 25% in size
# Method in brief: as §2
# [14] = qHTS of pediatric cancer cell lines to identify multiple opportunities for drug repurposing: Primary screen for OHS-50 cells (AID 1347103); note: potency is the fitted concentration of half-maximal effect; nearly all actives have a fitted effect of over 40% in size
# Method in brief: as §2
# [15] = qHTS of pediatric cancer cell lines to identify multiple opportunities for drug repurposing: Primary screen for RD cells (AID 1347104); note: potency is the fitted concentration of half-maximal effect; nearly all actives have a fitted effect of over 55% in size
# Method in brief: as §1
# [16] = qHTS of pediatric cancer cell lines to identify multiple opportunities for drug repurposing: Primary screen for Rh41 cells (AID 1347108); note: potency is the fitted concentration of half-maximal effect; nearly all actives have a fitted effect of over 70% in size
# Method in brief: as §1
# [17] = qHTS of pediatric cancer cell lines to identify multiple opportunities for drug repurposing: Primary screen for control Hh wild type fibroblast cells (AID 1347106);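 note: series mostly up to about 46 µM; a drop in luminescence marks cytotoxicity and a rise apparent proliferation; nearly all actives have a fitted effect of over 55% in size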
# Method in brief: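 Cells (500-1,000/well) in growth media were settled 5 h at 37 degrees C, then given compounds for 48 h. Viability was read as CellTiter-Glo luminescence. Primary runs used MIPE at 11 points (0.78 nM-46 µM) and NPC at 8 points (0.59 nM-46 µM); follow-ups used 11 points.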
# [18] = qHTS of pediatric cancer cell lines to identify multiple opportunities for drug repurposing: Confirmatory screen for A673 cells (AID 1347110);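 note: potency is the fitted concentration of half-maximal effect; cells exposed to compound for 48 h before the viability read; nearly all actives have a fitted effect of over 65% in size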
# Method in brief: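 Forty-eight-hour viability assay. Follow-up compounds ran at 11-point dilutions; positive control bortezomib at 2.3 uM final, neutral control DMSO.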
# [19] = qHTS of pediatric cancer cell lines to identify multiple opportunities for drug repurposing: Confirmatory screen for BT-12 cells (AID 1347112); note: potency is the fitted concentration of half-maximal effect; nearly all actives have a fitted effect of over 55% in size
# Method in brief: as §2
structure (smiles),measurement,setting,value
COc1cc(OC)c(C=CS(=O)(=O)Cc2ccc(OC)c(NCC(=O)O)c2)c(OC)c1,Potency,[1],0.187 µM (active)
same,Potency,[2],0.059 µM (active)
same,Potency,[3],7.64 µM (active)
same,Potency,[4],0.0372 µM (active)
same,Potency,[5],0.148 µM (active)
same,Potency,[6],inactive
same,Potency,[7],inactive
same,Potency,[8],inactive
same,Potency,[9],0.414 µM (active)
same,Potency,[10],0.293 µM (active)
same,Potency,[11],1.17 µM (active)
O=C(Nc1cccc(Nc2ncc(Br)c(NCCc3cnc[nH]3)n2)c1)N1CCCC1,Potency,[12],inactive
same,Potency,[2],1.05 µM (active)
same,Potency,[3],13.6 µM (active)
same,Potency,[5],0.118 µM (active)
same,Potency,[13],19.3 µM (active)
same,Potency,[14],17.2 µM (active)
same,Potency,[15],16.6 µM (active)
same,Potency,[7],14.8 µM (active)
same,Potency,[16],9.35 µM (active)
Cc1ccc2nc(NCCN)c3ncc(C)n3c2c1,Potency,[1],7.43 µM (active)
same,Potency,[2],14.8 µM (active)
same,Potency,[3],6.81 µM (active)
same,Potency,[4],5.9 µM (active)
same,Potency,[13],34.3 µM (active)
same,Potency,[14],24.3 µM (active)
same,Potency,[15],13.2 µM (active)
same,Potency,[7],18.7 µM (active)
same,Potency,[16],18.7 µM (active)
O=C1NCCc2[nH]c(-c3ccncc3)cc21,Potency,[1],2.09 µM (active)
same,Potency,[2],4.18 µM (active)
same,Potency,[13],2.43 µM (active)
same,Potency,[14],2.43 µM (active)
same,Potency,[15],6.62 µM (active)
same,Potency,[17],inactive
same,Potency,[8],inactive
same,Potency,[18],2.08 µM (active)
same,Potency,[10],7.37 µM (active)
COc1cc(C(C)C)c(Oc2cnc(NC(CO)CO)nc2N)cc1I,Potency,[1],26.4 µM (active)
same,Potency,[3],1.08 µM (active)
same,Potency,[4],2.96 µM (active)
same,Potency,[5],inactive
same,Potency,[17],inactive
CN(C)CC(=O)N1CCC(c2ccc(NC(=O)c3ncc(C#N)[nH]3)c(C3=CCCCC3)c2)CC1,Potency,[1],23.5 µM (active)
same,Potency,[2],18.7 µM (active)
same,Potency,[4],18.7 µM (active)
same,Potency,[5],16.6 µM (active)
same,Potency,[13],30.6 µM (active)
same,Potency,[6],23.5 µM (active)
same,Potency,[14],13.7 µM (active)
same,Potency,[15],18.7 µM (active)
same,Potency,[17],inactive
COc1cc([C@@H]2c3cc4c(cc3[C@H](O)[C@H]3COC(=O)[C@@H]23)OCO4)cc(OC)c1OC,Potency,[1],0.0209 µM (active)
same,Potency,[2],0.118 µM (active)
same,Potency,[3],inactive
same,Potency,[5],0.0833 µM (active)
same,Potency,[13],0.273 µM (active)
same,Potency,[6],inactive
same,Potency,[14],0.172 µM (active)
same,Potency,[8],inactive
same,Potency,[10],0.585 µM (active)
same,Potency,[19],1.04 µM (active)
same,Potency,[11],1.04 µM (active)
C=CC(=O)Nc1cc(NC(=O)c2ccc(C)c(NC(=O)c3ccno3)c2)cc(C(F)(F)F)c1,Potency,[2],18.7 µM (active)
same,Potency,[3],24.1 µM (active)
same,Potency,[4],18.7 µM (active)
same,Potency,[5],16.6 µM (active)
same,Potency,[15],33.2 µM (active)
same,Potency,[16],20.9 µM (active)
CS(=O)(=O)N1CCc2c(-c3cnc(N)nc3)nc(N3CCOCC3)nc21,Potency,[1],0.235 µM (active)
same,Potency,[2],0.935 µM (active)
same,Potency,[4],0.469 µM (active)
same,Potency,[5],0.332 µM (active)
same,Potency,[6],0.372 µM (active)
same,Potency,[14],0.0544 µM (active)
same,Potency,[15],0.418 µM (active)
same,Potency,[7],0.118 µM (active)
same,Potency,[17],inactive
same,Potency,[16],0.833 µM (active)
same,Potency,[9],1.65 µM (active)
same,Potency,[18],4.14 µM (active)
same,Potency,[10],2.61 µM (active)
same,Potency,[11],1.17 µM (active)
CC(=O)O[C@@]12CO[C@H]1C[C@H](O)[C@@]1(C)C(=O)[C@H](O)C3=C(C)[C@@H](OC(=O)C(O)[C@@H](NC(=O)OC(C)(C)C)c4ccccc4)C[C@@](O)([C@@H](OC(=O)c4ccccc4)[C@@H]21)C3(C)C (stereo partly drawn),Potency,[12],inactive
same,Potency,[6],inactive
same,Potency,[14],0.001 µM (active)
same,Potency,[7],inactive
same,Potency,[17],inactive
same,Potency,[10],0.0066 µM (active)
same,Potency,[11],inactive
N#Cc1ccc(COC[C@H]2O[C@@H](n3c(NCc4ccc(Cl)c(Cl)c4)nc4c(N)ncnc43)[C@@H](O)[C@@H]2O)cc1,Potency,[12],inactive
same,Potency,[2],inactive
same,Potency,[3],19.2 µM (active)
same,Potency,[4],18.7 µM (active)
same,Potency,[5],16.6 µM (active)
same,Potency,[14],6.85 µM (active)
same,Potency,[7],inactive
same,Potency,[17],inactive
